Measured values: PubChem BioAssay (NCI)
Where “and” joins values, the source holds several entries; their conditions need not be identical. Identical values can stand only once. About 83,000 compounds went through this panel and 20% of them were active in at least one assay; those are over-represented in the sample as a whole.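 Method: cells in 96-well plates; compound added at one concentration; 48 h incubation; percent growth measured; values under 10 scored active.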 Calls of active or inactive are those of the source.

Experiments:
Assay in all cases: NCI-60 one-dose screen, 48 h (100 = growth as untreated, 0 = no growth, -100 = all killed)
[1] = test system: NCI-H23 lung; conditions: 10 µM
[2] = test system: NCI-H226 lung; conditions: 10 µM
[3] = test system: NCI-H322M lung; conditions: 10 µM
[4] = test system: HOP-62 NSCLC; conditions: 10 µM
[5] = test system: NCI-H460 lung; conditions: 10 µM
[6] = test system: HOP-92 NSCLC; conditions: 10 µM
[7] = test system: NCI-H522 lung; conditions: 10 µM unless noted
[8] = test system: A549/ATCC NSCLC; conditions: 10 µM
[9] = test system: 786-0 renal; conditions: 10 µM
[10] = test system: COLO 205 colon; conditions: 10 µM
[11] = test system: DU-145 prostate; conditions: 10 µM unless noted
[12] = test system: K-562 leukemia; conditions: 10 µM
[13] = test system: MALME-3M melanoma; conditions: 10 µM
[14] = test system: MDA-MB-231 breast; conditions: 10 µM
[15] = test system: RXF 393 renal; conditions: 10 µM unless noted
[16] = test system: SF-268 CNS; conditions: 10 µM
[17] = test system: SF-295 CNS; conditions: 10 µM
[18] = test system: SF-539 CNS; conditions: 10 µM
[19] = test system: UACC-257 melanoma; conditions: 10 µM
[20] = test system: M14 melanoma; conditions: 10 µM

SMILES	growth [1]	growth [2]	growth [3]	growth [4]	growth [5]	growth [6]	growth [7]	growth [8]	growth [9]	growth [10]	growth [11]	growth [12]	growth [13]	growth [14]	growth [15]	growth [16]	growth [17]	growth [18]	growth [19]	growth [20]
CC(=O)OCC(OC(C)=O)C(OC(C)=O)C(OC(C)=O)C(OC(C)=O)C(/C=N/Nc1ccccc1)=N/Nc1ccccc1 (stereo not given)	79.9% (inactive)	72.7% (inactive)	65% (inactive)	66.8% (inactive)	65.2% (inactive)	79.5% (inactive)	40.6% (inactive)	60.9% (inactive)	63.6% (inactive)	97.1% (inactive)	78.4% (inactive)	22.4% (inactive)	84.5% (inactive)	58.8% (inactive)	77% (inactive)	71.5% (inactive)	46.6% (inactive)	89.9% (inactive)	82.3% (inactive)	82.3% (inactive)
Nc1c2ccccc2nc2ccccc12	11.5% (inactive) and 41.9% (inactive) and 38.5% (inactive)	2.61% (active) and 38.7% (inactive) and 40.4% (inactive)	12.1% (inactive) and 36.8% (inactive) and 31.9% (inactive)	11.3% (inactive) and 52.2% (inactive) and 47.3% (inactive)	-11.2% (active) and 2.59% (active) and 12% (inactive)	69.1% (inactive) and 2.79% (active)	-49% (active) and -11.2% (active) and 30.2% (inactive)	-5.72% (active) and 20.6% (inactive) and 28.6% (inactive)	25.5% (inactive) and 34.8% (inactive) and 50% (inactive)	-73.8% (active) and 7.85% (active) and 12.6% (inactive)	16.3% (inactive) and 40.9% (inactive)	1.31% (active) and 11.9% (inactive) and 27% (inactive)	5.23% (active) and 42% (inactive) and 34% (inactive)	25.2% (inactive) and 40.1% (inactive) and 35.4% (inactive)	8.02% (active) and -6.66% (active) and 44.2% (inactive)	24.2% (inactive) and 47.3% (inactive)	-24.9% (active) and 25.7% (inactive) and 49.5% (inactive)	21.7% (inactive) and 23.4% (inactive) and 29.2% (inactive)	-31.3% (active) and 25.4% (inactive) and 53.5% (inactive)	7.24% (active) and 34.6% (inactive) and 42.3% (inactive)
CCN1/C(=C/C=C/C=C/c2sc3ccccc3[n+]2CC)Sc2ccccc21	-22.8% (active)	11.8% (inactive)	5.13% (active)	-29% (active)	-69.7% (active)	-28.3% (active)	-57.6% (active)	-64.5% (active)	-57.6% (active)	-87.7% (active)	-17.2% (active)	-46.4% (active)	-32.8% (active)	8.54% (active)	-64.4% (active)	-75.4% (active)	-23.8% (active)	-57% (active)	-57.7% (active)	-81.7% (active)
N=S(c1ccccc1[N+](=O)[O-])c1ccccc1[N+](=O)[O-]	83.9% (inactive)	52.7% (inactive)	93.4% (inactive)	124% (inactive)	104% (inactive)	-1.88% (active)	-77.5% (active)	90.3% (inactive)	39.7% (inactive)	2.39% (active)	80.4% (inactive)	1.79% (active)	74.5% (inactive)	91.4% (inactive)	79% (inactive)	90.2% (inactive)	99.5% (inactive)	39.2% (inactive)	89.7% (inactive)	60.2% (inactive)
